# Results: PubChem BioAssay (NCATS)
# Results filed as inconclusive are left out. A call without a number means that no potency is given here. A number with no mark means an inactive call. Calls of active or inactive are those of the source. Calls follow the shape of the dose curve; as a rule, active = well fitted cell-killing curve with a large enough effect; inconclusive = small, poorly fitted or top-dose-only effect, or effect the other way; inactive = flat fitted curve, though single readings scatter.
# Experiments:
# Experiment in all cases: Primary qHTS to identify gynecologic anti-cancer compounds using libraries of approved drugs and bioactive compounds (AID 1345084); also: nearly all actives have a fitted effect of over 55% in size
# C33A = settings: Gynecologic cancer cell panel viability, ATPlite luminescence, 48 h; series mostly up to 57.5 µM
# Summary of the method: (§1)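 Five-concentration response, 48 h; readout is ATP-driven luciferase luminescence.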
# CAOV3 = settings: Gynecologic cancer cell panel viability, ATPlite luminescence, 48 h; series mostly up to 57.5 µM
# Summary of the method: as §1
# CASKI = settings: Gynecologic cancer cell panel viability, ATPlite luminescence, 48 h; series mostly up to 57.5 µM
# Summary of the method: as §1
# Es-2 = settings: Gynecologic cancer cell panel viability, ATPlite luminescence, 48 h; series mostly up to 57.5 µM
# Summary of the method: as §1
# HeLa = settings: Gynecologic cancer cell panel viability, ATPlite luminescence, 48 h; series mostly up to 57.5 µM
# Summary of the method: as §1
# Hek293T = settings: Gynecologic cancer cell panel viability, ATPlite luminescence, 48 h, control line for the selectivity index; series mostly up to 57.5 µM
# Summary of the method: as §1
# JEG-3 = settings: Gynecologic cancer cell panel viability, ATPlite luminescence, 48 h; series mostly up to 57.5 µM
# Summary of the method: as §1
# OV90 = settings: Gynecologic cancer cell panel viability, ATPlite luminescence, 48 h; series mostly up to 57.5 µM
# Summary of the method: as §1
# Potency is read from the fitted curve at half-maximal effect.
SMILES,Potency (C33A),Potency (CAOV3),Potency (CASKI),Potency (Es-2),Potency (HeLa),Potency (Hek293T),Potency (JEG-3),Potency (OV90)
CCC1NC(=O)C2C(Cl)C(Cl)CN2C(=O)C(C(C)O)NC(=O)CC(c2ccccc2)NC(=O)C(CO)NC1=O (stereo unspecified),inactive,inactive,inactive,inactive,inactive,inactive,inactive,inactive
CN1C(=O)c2ccccc2NC(=O)[C@]12O[C@@H]2c1ccccc1,inactive,,inactive,inactive,inactive,inactive,inactive,inactive
COC1CC(=O)C23C(=O)NC(CC(C)C)C2C(C)=C(C)C(OO)C3/C=C(\C)CCC(O)C1O (stereo unspecified),inactive,,inactive,inactive,inactive,inactive,inactive,inactive
CCN1C[C@]2(OC(=O)c3ccccc3NC(C)=O)CC[C@H](OC)[C@@]34[C@@H]2C[C@@H]([C@@H]13)[C@@]1(O)C[C@H](OC)[C@H]2C[C@@H]4[C@]1(O)[C@H]2OC,inactive,,inactive,inactive,inactive,inactive,inactive,inactive
C[C@H]1O[C@@H](O[C@H]2C[C@@H](O)[C@]3(CO)C4C(CC[C@]3(O)C2)[C@@]2(O)CC[C@H](C3=CC(=O)OC3)[C@@]2(C)C[C@H]4O)[C@@H](O)[C@@H](O)[C@H]1O (stereo partly specified),398 nM (active),,,355 nM (active),562 nM (active),355 nM (active),,1120 nM (active)
CC1=CC2/C=C(\C)CCC(O)C3OC(C)(C)OC3CC(=O)OC23C(=O)NC(CC(C)C)C3C1C (stereo unspecified),inactive,,inactive,inactive,inactive,inactive,inactive,inactive
CO[C@@H]1[C@H](O)[C@@H](O[C@@H]2C[C@H]3CC[C@@H]4C(CC[C@]5(C)[C@@H](C6=CC(=O)OC6)CC[C@]45O)[C@@]3(C)[C@H](O)C2)O[C@H](C)[C@@H]1O[C@@H]1O[C@H](CO)[C@@H](O)[C@H](O)[C@H]1O (stereo partly specified),199 nM (active),,1260 nM (active),398 nM (active),562 nM (active),398 nM (active),,2240 nM (active)
Clc1ccc(OCC2=NCCN2)cc1Cl,inactive,,inactive,inactive,inactive,inactive,inactive,inactive
C=C1[C@@H]2CC[C@@]3(C)[C@H](c4ccoc4)OC(=O)C[C@]13O[C@H]1CC(=O)C(C)(C)[C@H](C(OC(C)=O)C(=O)OC)[C@]12C (stereo partly specified),inactive,,inactive,inactive,inactive,inactive,inactive,inactive
COc1cc2c(cc1OC)[C@@]13CCN4CC5=CCO[C@H]6CC(=O)N2[C@H]1[C@H]6[C@H]5C[C@H]43,inactive,,inactive,inactive,inactive,inactive,inactive,inactive
CC[C@H]1CN2CC[C@H]1C[C@@H]2[C@@H](O)c1ccnc2ccc(OC)cc12,inactive,,inactive,inactive,inactive,inactive,inactive,inactive
CN1[C@H]2C[C@H](OC(=O)[C@H](CO)c3ccccc3)C[C@@H]1[C@@H](O)C2,inactive,,inactive,inactive,inactive,inactive,inactive,inactive
COC1C(O)C(OC2CCC3(C=O)C(CCC4C3CCC3(C)C(C5=CC(=O)OC5)CCC43O)C2)OC(C)C1OC1OC(CO)C(O)C(O)C1O (stereo unspecified),501 nM (active),,,891 nM (active),1260 nM (active),1000 nM (active),2240 nM (active),3550 nM (active)
CCC(C)(C#N)O[C@@H]1O[C@H](CO)[C@@H](O)[C@H](O)[C@H]1O (stereo partly specified),inactive,,inactive,inactive,inactive,inactive,inactive,inactive
COC1C(O)C(C)OC(OC2C(CO)O[C@@H](O[C@@H]3CC4CCC5C(CC[C@]6(C)[C@@H](C7=CC(=O)OC7)CC[C@]56O)[C@@]4(C)[C@H](O)C3)C(O)C2O)C1O (stereo partly specified),794 nM (active),,2510 nM (active),2820 nM (active),2820 nM (active),2820 nM (active),,4470 nM (active)
Cc1cn(C[C@H](N)C(=O)O)c(=O)n(Cc2cc(-c3ccccc3)sc2C(=O)O)c1=O,inactive,,inactive,inactive,inactive,inactive,inactive,inactive
C[C@H](NC(=O)Cc1cc(F)cc(F)c1)C(=O)N[C@@H]1N=C(c2ccccc2)c2ccccc2N(C)C1=O,inactive,,inactive,inactive,inactive,inactive,inactive,inactive
CN1C(=O)N(c2ccc(C#N)c(C(F)(F)F)c2)C(=O)[C@]1(CO)c1ccccc1,inactive,,inactive,,inactive,inactive,inactive,inactive
